From PubChem BioAssay (NCI)
The panel holds about 79,000 compounds, 15% with a hit somewhere; the sample as a whole holds those more often. A number with no mark means an inactive call. Calls of active or inactive are those of the source. No stated cut-off is given here; in the data, active means growth inhibition above about 70%; inactive means the rest.

Experiments:
[1] = NCI Yeast Anticancer Drug Screen. Data for the rad50 strain (AID 155);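 further: 0% = growth of vehicle-only cultures of the same strain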; details: S. cerevisiae rad50 strain growth inhibition, hits give high values
Procedure, shortened: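 DNA repair mutant yeast, compound exposure, growth read-out; inhibition is taken relative to vehicle.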

[2] = NCI Yeast Anticancer Drug Screen. Data for the mec2-1 strain (AID 157); details: S. cerevisiae mec2-1 strain, hits give high values
Procedure, shortened: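 Yeast mec2-1 mutant treated with compound. Readout: growth inhibition vs vehicle controls.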

[3] = NCI Yeast Anticancer Drug Screen. Data for the sgs1 mgt1 strain (AID 161);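 further: 0% = growth of cultures given vehicle only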; details: S. cerevisiae sgs1 mgt1 strain, hits give high values
Procedure, shortened: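 Genetically altered yeast, compound exposure, growth inhibition relative to vehicle.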

[4] = NCI Yeast Anticancer Drug Screen. Data for the cln2 rad14 strain (AID 165);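 further: 0% = growth equal to vehicle treated cultures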; details: S. cerevisiae cln2 rad14 strain, hits give high values
Procedure, shortened: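 cln2 rad14 yeast strain; compound exposure; growth inhibition read vs vehicle controls.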

[5] = NCI Yeast Anticancer Drug Screen. Data for the bub3 strain (AID 167); details: S. cerevisiae bub3 mutant strain, hits give high values
Procedure, shortened: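 In this screen, a yeast mutant lacking normal mitotic checkpoint function is challenged with compound. Relative growth versus vehicle gives the inhibition value.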

[6] = NCI Yeast Anticancer Drug Screen. Data for the mlh1 rad18 strain (AID 175); details: S. cerevisiae mlh1 rad18 strain growth inhibition, hits give high values
Procedure, shortened: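 Yeast w/ defined DNA-repair lesions; compound exposure; growth vs vehicle controls → % inhibition.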

[7] = at 5.0 µM (retest, dose inferred, filed as 0.5)
[8] = at 50.0 µM (retest, dose inferred, filed as 5.0)

Compound | growth inhibition [1, 7] | growth inhibition [1, 8] | growth inhibition ([1]; at 50.0 µM) | growth inhibition [2, 7] | growth inhibition [2, 8] | growth inhibition ([2]; at 50.0 µM) | growth inhibition [3, 7] | growth inhibition [3, 8] | growth inhibition ([3]; at 50.0 µM) | growth inhibition [4, 7] | growth inhibition [4, 8] | growth inhibition ([4]; at 50.0 µM) | growth inhibition [5, 7] | growth inhibition [5, 8] | growth inhibition ([5]; at 50.0 µM) | growth inhibition [6, 7] | growth inhibition [6, 8] | growth inhibition ([6]; at 50.0 µM)
COc1ccc(Cc2nncc3ccccc23)cc1OC | -4% | 84% (active) | 91.2% (active) | 1% | 83% (active) | 96.5% (active) | -3% | 92% (active) | 95.3% (active) | 1% | 83% (active) | 72.2% (active) | 1% | 90% (active) | 96% (active) | -4% | 93% (active) | 95.7% (active)
CC(SC1=CC(=O)c2c(Cl)ccc(O)c2C1=O)C(=O)O (configuration not stated) | 10% | 13% | 5.7% | 2% | 16% | 1.25% | 22% | 30% | -25.1% | -9% | 7% | -47.5% | 0% | 17% | 6% | 3% | 26% | 8.35%
Cc1cc(C)nc(NS(=O)(=O)c2ccc(Nc3c4ccccc4nc4c(C(=O)NC(CO)(CO)CO)cccc34)cc2)n1 | -11% | 26% | 81.8% (active) | 4% | -2% | -6.1% | 0% | -8% | 4.9% | 39% | -2% | 42.4% | 4% | 12% | 4.45% | -3% | 4% | -8.4%
O=C(O)c1ccccc1-c1ccccc1C(=O)Nc1ccc2c(c1)Cc1cc(F)ccc1-2 | 22% | 97% (active) | 94.1% (active) | -3% | 97% (active) | 97.5% (active) | -8% | 95% (active) | 97.9% (active) | -19% | 96% (active) | 96.8% (active) | -27% | 92% (active) | 97.8% (active) | -2% | 97% (active) | 97.2% (active)
COC(=O)/C=C(\C)Nc1ccc(Cc2ccc(Cl)cc2)cc1 | 7% | 98% (active) | 98.3% (active) | -3% | 99% (active) | 97.8% (active) | 7% | 99% (active) | 97.2% (active) | 1% | 99% (active) | 97.5% (active) | -3% | 98% (active) | 97.5% (active) | 9% | 99% (active) | 98.2% (active)
O=C(O)CCCCCCCCCCOc1ccc(Cl)cc1Cl | -3% | -8% | 98% (active) | -2% | -2% | 99.1% (active) | 0% | -3% | 94.3% (active) | 1% | -8% | 5.5% | -1% | 2% | 99.3% (active) | 0% | -1% | 98.2% (active)
COC(=O)C1(C)CCCC2(C)C3CC(=O)C(C(C)C)=CC3(O)CCC12 (configuration not stated) | 7% | 8% | 10.7% | -1% | -3% | -3.25% | 4% | -15% | 3.1% | -75% | -27% | 13.7% | 5% | 2% | 0.8% | 15% | 19% | -5.95%
CN1C(=O)CCC2[C@@H]3CC=C4C[C@@H](O)CC[C@]4(C)C3CC[C@@]21C (some centres not stated) | -3% | 27% | 16.4% | 0% | 11% | 0.3% | 1% | 59% | 69.8% | 10% | 13% | 28.8% | 22% | 66% | 57.7% | -7% | 16% | 70.8% (active)
O=NN(CCCl)C(=O)Oc1ccc(OC(=O)N(CCCl)N=O)cc1 | 87% (active) | 92% (active) | 59.6% | 86% (active) | 99% (active) | 91% (active) | 93% (active) | 99% (active) | 90.2% (active) | 53% | 90% (active) | 83.5% (active) | 56% | 93% (active) | 84.5% (active) | 96% (active) | 97% (active) | 90.6% (active)
